High-throughput results: PubChem, National Center for Advancing Translational Sciences (NCATS)
Hits are enriched below; roughly 19% of the tested compounds scored in any of these assays.
Pf growth 48h: inhibits P. falciparum growth in the first generation, 48 h. actives 5.9% (n = 310,000). P. falciparum luciferase growth in erythrocytes, 48 h. Potency, µM (titrated, usually from 28.7 µM), usual class: inhibitors
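Read-out is firefly luciferase luminescence from an integrated reporter in P. falciparum, so falling signal marks reduced parasite growth. Infected erythrocytes were at 2% hematocrit and 0.1% parasitemia (final) in Albumax-supplemented RPMI 1640.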
Marburg entry inh: Marburg virus entry inhibition; Potency, µM (series often up to 37.8 µM), hits mostly inhibitors; AID 540276; Marburg virus pseudotyped entry inhibition, cell reporter; actives 1.8% (n = 300,000); calls by dose curve; tested in HEK293 cells
Shiga toxin inh: inhibitors of Shiga toxin in Vero cells; Vero cells, Shiga toxin protein synthesis inhibition reporter; inhibition, % at 38.7 µM; actives 9.2% (n = 290,000); AID 2315; in the data active means inhibition mostly above about 28%, no sharp cut-off; inactive means mostly below about 43%
Lassa entry inh: inhibitors of Lassa virus binding or cell entry | Lassa virus pseudotype entry inhibition, cell reporter | Potency, µM (doses to about 37.9 µM), hits mostly inhibitors | actives 1.2% (n = 300,000) | AID 540256; calls by dose curve; tested in HEK293 cells; further: nearly all actives have a fitted effect of over 50% in size
Cycloheximide cs: counter-screen hit for Shiga toxin inhibitors, cycloheximide. cell reporter, cycloheximide protein synthesis inhibition counterscreen. max response, %. actives 12% (n = 300,000); in the data active means max response mostly above about 13%, no sharp cut-off; inactive means mostly below about 14%; further: read at 38.3 µM for the half of the compounds with a filed dose
Pf growth 96h: P. falciparum growth inhibition at 96 hours. Potency, µM (doses to about 28.7 µM), most hits filed as inhibitors. actives 6.9% (n = 320,000). P. falciparum luciferase reporter growth, 96 h. AID 504834
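Delayed-death screen, second-generation endpoint: infected erythrocytes, 2% hematocrit, 0.05% parasitemia final; 96 hours at 37 C, 5% CO2; luciferase detection reagent; luminescence decrease equals reduced growth.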
Numbers stand for hits; . = inactive; ? = inconclusive; / = no result given; [ ] = remark or other dose. Unless noted, the call rests on the fitted dose curve; in most records, active means well fitted inhibition curve with a large enough effect; inconclusive means small, poorly fitted or top-dose-only effect, or another doubt; inactive means no such curve, though single readings can be large or run the other way.

SMILES	Pf growth 48h	Marburg entry inh	Shiga toxin inh	Lassa entry inh	Cycloheximide cs	Pf growth 96h
CSc1ccccc1OCc1cc(C(=O)N(C)CC2COCCO2)no1 (stereo not given)	.	.	61	?	30	.
CCOC(=O)C1=C(C)N=C2SC(C)C(=O)N2C1c1ccc(C(=O)OC)cc1 (stereo not given)	.	.	.	.	.	3.7µM
CC(C)(C)c1ccc(NC(=O)N2CCCN(c3ccc([N+](=O)[O-])cn3)CC2)cc1	8.28µM	.	.	?	.	?
COc1ccc(Nc2cc(C(=O)NCCCN3CCOCC3)c3ccccc3n2)cc1OC	/	.	.	?	.	.
CCc1ccccc1NC(=S)/N=C(\N)Nc1nc(C)c2cc(C)ccc2n1	2.9µM	?	.	?	.	?
COc1ccc(NC(=O)CCC(=O)Nc2ccc3nc(N4CCOCC4)cc(C)c3c2)c(OC)c1	.	.	.	.	.	.
CC(C)(C)NC(=O)CCCCCCCC(=O)NC(C)(C)C	.	.	.	?	.	.
CCc1ccc2[nH]c(=O)c(CN(CCCN3CCOCC3)C(=O)Nc3ccc(Cl)cc3)cc2c1	.	?	.	?	.	.
O=C(Cn1c(=O)cnc2ccccc21)NNC(=O)c1ccc(Cl)cc1	.	/	/	/	/	.
Clc1cccc(Cl)c1Cn1nnc(N2CCCC2)n1	.	.	85.9	?	23.1	.
N#C/C(=C/c1ccncc1)c1nc2ccccc2s1	.	.	44	.	30	.
COc1ccc(OC)c(-n2c(SCC(=O)NCc3ccco3)nnc2-c2c[nH]c3ccccc23)c1	/	.	.	/	.	2.6µM
COCCCNC(=O)C(=O)Nc1c2c(nn1-c1cccc(Cl)c1)CSC2	/	/	/	.	/	/
CC(C)Nc1nc(Cl)nc(N(C#N)CN2C(=O)c3ccccc3C2=O)n1	.	2.5µM	.	?	.	.
CCN(CC)c1ccc(/C=N/NC(=O)CNC(=O)C2COc3ccccc3O2)c(O)c1 (stereo not given)	?	4.5µM	.	11µM	.	?
Cc1onc(-c2ccccc2Cl)c1C(=O)Nc1ccc(-c2nnc3n2CCCCC3)cc1	9.3µM	.	.	.	.	/
Fc1ccc(NCc2nnc3n2CCCCC3)cc1	.	/	.	/	.	.
COc1cccc(-n2c(SCC(=O)NCc3ccco3)nnc2-c2c[nH]c3ccccc23)c1	?	.	.	/	.	?
CC(C)(C)OC(=O)NCCCCCO	.	/	26.7	/	26.9	.
CCc1ccc(C(=O)COC(=O)[C@@H](NC(N)=O)[C@@H](C)CC)cc1	.[5.75 µM]	.	77	.	22	.
CN(CC(=O)Nc1ccc(OC(F)(F)F)cc1)C(=O)Cc1c(Cl)cccc1Cl	?	?	.	.	.	?
CCOC(=O)Cn1c(=O)n(CC(=O)OCC)c2ccccc21	.	.	.	.	.	/
COC(=O)c1ccccc1NC(=O)NCc1ccncc1	.	/	.	/	.	13µM
Cn1c(=O)c2sccc2n2c(CCC(=O)NCc3ccc(F)cc3)nnc12	/	.	/	.	/	/
CCOC(=O)c1ccc(NC(=O)Nc2ccc(S(N)(=O)=O)cc2)cc1	?	.	.	.	.	.
SMILES	Pf growth 48h	Marburg entry inh	Shiga toxin inh	Lassa entry inh	Cycloheximide cs	Pf growth 96h
S=C(Nc1ccc(Cl)c(Cl)c1)N1CCCC1	.	?	.	.	.	.
Cc1ccc(N(O)C(=O)NCCCCNC(=O)N(O)c2ccc(C)cc2)cc1	?	.	51.6	.	35.9	.
Cc1cccc(NC(=O)C2CCN(S(=O)(=O)c3ccc4c(c3)NC(=O)CO4)CC2)c1C	.	.	.	.	.	.
CC(C)(C)c1ccc2c(c1)OC(C(=O)N/N=C\c1ccncc1)CO2 (stereo not given)	.	.	.	.	.	.
COc1ccc(-c2nc(NC(=O)Cn3ccc(C(F)(F)F)n3)sc2C)cc1	/	?	.	?	.	13µM
COCCCN(C(=O)CCOc1ccc(C)cc1)c1c(N)n(Cc2ccccc2)c(=O)[nH]c1=O	.	.	/	?	/	.
CC(=O)/C=N/Nc1ccccc1	.	.	.	.	.	.
COc1ccc2oc(C(=O)N(C)CCOc3ccccc3)c(C)c2c1	.	.	83	?	38	.
COC(=O)c1cc2oc3ccccc3c2n1Cc1ccccc1Cl	/	.	/	/	/	/
COc1ccc(C(=O)n2nc(-c3ccccc3)nc2SC)cc1	.	.	.	.	.	?
CCN(CC)CCNCc1ccc(-c2ccc(Cl)cc2)o1	?	?	.	?	.	11.7µM
COc1ccc(OC)c(C2N(c3ccc(Cl)cc3)C(=O)C3CCCN32)c1 (stereo not given)	.	.	.	.	.	9.3µM
Cc1[nH]c2ccccc2c1C(c1ccncc1)N1CCN(c2ccc(F)cc2)CC1 (stereo not given)	?	?	.	.	.	.
CC(C)CC1NC(=O)N(CC(=O)Nc2cc(F)ccc2F)C1=O (stereo not given)	.	/	/	/	/	.
CCOc1ccc(-c2nnn(CC(=O)Nc3cccc(OC)c3)n2)cc1OCC	.	?	.	.	.	12µM
Fc1cccc(-c2csc(-c3ccno3)n2)c1	.	/	38	/	25	.
CCn1c(SCc2cc(=O)[nH]c3ccccc23)nc2c1c(=O)n(C)c(=O)n2C	/	?	/	.	/	/
CCOc1ccc2oc(C(=O)NCc3ccccc3CN3CCCC3)c(C)c2c1	9.28µM	/	/	/	/	9.28µM
CCOC(=O)/C=C1\NC(=O)CS1	.	.	.	.	.	/
CC(C)c1ccc(CNC(=O)C2CC(=O)N(C3CCCCC3)C2)cc1 (stereo not given)	.	.	.	.	.	?
COc1ccccc1-n1cnc2c(c1=O)c1nc3ccccc3nc1n2-c1ccc(C)c(C)c1	?	/	.	/	.	10.4µM
CCN(CC)S(=O)(=O)c1ccc(C(=O)Nc2ccc3c(c2)OCO3)cc1	.	.	.	?	.	?
CCOC(=O)N1CCC(NC(=O)CSc2cc(=O)n(C)c3ccccc23)CC1	.	.	.	.	.	13.1µM
O=C(NC1CCCC1)C1CCC(CNS(=O)(=O)c2ccc(F)cc2)CC1 (stereo not given)	.	/	.	/	.	?
O=C(CSc1nnc(-c2ccc(Br)cc2)n1C1CCCCC1)N1CCCC1	?	.	.	.	.	?
CCCC(=O)Nc1ccc(C(=O)NN2C(=O)c3ccccc3C2=O)cc1	.	.	.	.	.	?
Cc1ccc(-c2ccc(/C=N/O)o2)cc1[N+](=O)[O-]	.	/	61	/	35	.
Cc1nc(/C(N)=N/OC(=O)c2ccccc2Cl)c(C(F)(F)F)o1	.	/	91	/	52	.
O=C1CSC(=S)N1c1cccc(O)c1	.	?	.	?	.	.
O=C(c1cc(F)ccc1F)C1CCCN(C(=O)c2ccc3nccnc3c2)C1 (stereo not given)	.	.	30.7	.	22.0	.
